Results from paper PMC5540273 (PLoS ONE, 2017).

What was measured:
Settings in all cases: concentration: 1 μM, replicates: in singlicate; n = 1
[1] = system: RIOK1
[2] = system: RIOK2
[3] = system: RIOK3
[4] = system: RIPK1
[5] = system: RIPK2
[6] = system: RIPK4
[7] = system: RIPK5
[8] = system: ROCK1
[9] = system: ROCK2
[10] = system: ROS1
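Further: KINOMEscan kinase panel screen.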

| Compound | %Inh [1] [%] | %Inh [2] [%] | %Inh [3] [%] | %Inh [4] [%] | %Inh [5] [%] | %Inh [6] [%] | %Inh [7] [%] | %Inh [8] [%] | %Inh [9] [%] | %Inh [10] [%] |
| --- | --- | --- | --- | --- | --- | --- | --- | --- | --- | --- |
| COc1cccc(CC(=O)N2CCc3cc(-c4cn(C)c5ncnc(N)c45)ccc32)c1 [GSK2608899] | 20 | 20 | 17 | 100 | 35 | 0 | 58 | 23 | 5 | 9 |
| NCCC(NC(=O)c1cc(Br)c(-c2ccnc3[nH]ccc23)s1)c1ccccc1.O=C(O)C(F)(F)F.O=C(O)C(F)(F)F (stereo not drawn) [GSK1307810] | 100 | 97.9 | 100 | 81 | 4 | 0 | 1 | 100 | 99.8 | 29 |
| COc1cccc(-c2nc(-c3ccccc3)[nH]c2-c2ccncc2)c1 [SB-610250] | 18 | 0 | 0 | 0 | 75 | 11 | 0 | 24 | 13 | 0 |
| O=C(Nc1n[nH]c2cc(-c3cccs3)ccc12)C1CC1 [SB-731284] | 85 | 18 | 82 | 59 | 4 | 10 | 48 | 31 | 32 | 0 |
| CSc1ccc(NC2=C(c3ccc(Cl)cc3)C(=O)NC2=O)cc1 [SB-317658] | 3 | 0 | 20 | 0 | 0 | 16 | 7 | 38 | 0 | 3 |
| Cc1cc(-c2c(-c3ccc(F)cc3)ncn2CCCN2CCOCC2)nc(N)n1 [SB-222517] | 10 | 0 | 11 | 0 | 0 | 14 | 11 | 29 | 0 | 19 |
| Cc1ccc(C)c(NC(=O)Nc2ccc(C)c(-c3ccc(C(=O)Nc4ccncc4)cc3)c2)c1 [GSK1398473] | 38 | 48 | 0 | 42 | 8 | 11 | 7 | 0 | 0 | 0 |
| COc1ccc(C2=C(Nc3cccc(O)c3)C(=O)NC2=O)cc1 [SB-390766] | 22 | 0 | 0 | 0 | 32 | 10 | 0 | 18 | 19 | 0 |
| Cl.Cl.NCC(NC(=O)c1cc(-c2cccnc2)c(-c2ccnc3[nH]ccc23)s1)c1ccccc1 (stereo not drawn) [GSK1323434] | 60 | 54 | 57 | 10 | 26 | 16 | 0 | 99.7 | 99.4 | 20 |
| COc1cccc2c(-c3ccncc3)c(-c3ccc(F)cc3)nn12 [GW468513] | 32 | 13 | 26 | 0 | 56 | 8 | 0 | 0 | 28 | 0 |
| CCNC(=O)/C=C/c1n[nH]c2cc(Sc3ccccc3C(=O)NC)ccc12 | 0 | 7 | 0 | 0 | 29 | 4 | 18 | 4 | 1 | 33 |
| Cn1cc(-c2cnc(N)c3c(-c4ccc5c(c4)CCN5C(=O)Cc4ccccc4)csc23)cn1 [GSK2593074] | 33 | 0 | 6 | 100 | 96.1 | 100 | 55 | 0 | 11 | 0 |
| Nc1ncc(-c2cn[nH]c2)c2scc(-c3ccc4c(c3)CCN4C(=O)Cc3ccccc3)c12 [GSK2593067] | 75 | 86 | 57 | 100 | 94.6 | 0 | 10 | 41 | 36 | 9 |
| COc1ccc(NC(=O)c2ccoc2)cc1-c1ccc(C(=O)NCC2CC2)cc1 [GW810437] | 8 | 1 | 5 | 0 | 4 | 34 | 14 | 36 | 0 | 0 |
| Cc1cc(-c2ccnc(Nc3cccc(C#N)c3)n2)cc(C)c1O [GSK1440913] | 100 | 91.7 | 97.9 | 53 | 28 | 37 | 8 | 0 | 0 | 64 |
| O=C(Nc1n[nH]c2nc(-c3cccc(O)c3)ccc12)C1CC1 [SB-711805] | 53 | 11 | 59 | 14 | 5 | 37 | 7 | 2 | 0 | 0 |
| Cc1cccc(Nc2nc(NCCN)ncc2C(N)=O)c1 [GSK1292139] | 89 | 3 | 90.2 | 20 | 0 | 81 | 14 | 82 | 81 | 19 |

| Compound | %Inh [1] [%] | %Inh [2] [%] | %Inh [3] [%] | %Inh [4] [%] | %Inh [5] [%] | %Inh [6] [%] | %Inh [7] [%] | %Inh [8] [%] | %Inh [9] [%] | %Inh [10] [%] |
| --- | --- | --- | --- | --- | --- | --- | --- | --- | --- | --- |
| Cl.N#CCc1ccc(Nc2nccc(Nc3ccc(Oc4ccccc4)cc3)n2)cc1 [GW639905] | 21 | 23 | 0 | 0 | 96.1 | 0 | 17 | 31 | 34 | 0 |
| COc1cc(Nc2nccc(N3CCC(NS(=O)(=O)c4ccc(NC(C)=O)cc4)CC3)n2)cc(OC)c1OC [GSK1379825] | 76 | 66 | 59 | 81 | 80 | 48 | 0 | 28 | 26 | 48 |
| Cc1ccc(NC(=O)c2ccnc(N3CCCCC3)c2)cc1-c1ccc(C(=O)NCC2CC2)cc1 [GW775610] | 50 | 0 | 35 | 43 | 0 | 36 | 0 | 25 | 7 | 10 |
| CCn1cnc2c(NCc3ccccc3)ncnc21 [SKF-96418] | 0 | 0 | 0 | 0 | 0 | 13 | 28 | 56 | 16 | 0 |
| COC(=O)Nc1nc2ccc(Oc3ccc(CC(=O)Nc4cc(C(F)(F)F)ccc4F)cc3)cc2[nH]1 [GW680903] | 0 | 0 | 8 | 84 | 48 | 8 | 0 | 31 | 12 | 0 |
| O=C(Nc1n[nH]c2nc(-c3ccccc3O)ccc12)C1CC1 [SB-711880] | 43 | 0 | 33 | 70 | 0 | 40 | 0 | 0 | 0 | 0 |
| CC(C)(C)c1ccc(C(=O)Nc2cn3cc(-n4ccnc4)ccc3n2)cc1 | 0 | 6 | 0 | 2 | 24 | 0 | 34 | 0 | 0 | 0 |
| COc1ccc(C)c(Nc2ccnc(Nc3ccc(-c4cnc[nH]4)cc3)n2)c1.Cl [GW784041] | 36 | 6 | 34 | 13 | 100 | 0 | 0 | 0 | 0 | 3 |
| Fc1cc(Cl)ccc1Nc1ccnc2cc(-c3ccc(CN4CCSCC4)o3)ccc12 [GW560106] | 9 | 0 | 0 | 0 | 94.7 | 0 | 0 | 29 | 32 | 20 |
| O=C(O)C(F)(F)F.O=c1[nH]ccc2nc(N[C@@H]3CCNC3)nc(Nc3cc(Cl)cc(Cl)c3)c12 [GSK2188764] | 97.4 | 29 | 100 | 16 | 30 | 44 | 10 | 99.5 | 99.7 | 0 |
| COc1cc(Nc2ccnc3cc(-c4ccncc4)ccc23)cc(OC)c1OC.Cl [GW494610] | 39 | 11 | 0 | 0 | 83 | 0 | 0 | 31 | 14 | 16 |
| Nc1cccc(-c2ccc3c(N)n[nH]c3c2)c1 [GSK2193613] | 93.9 | 64 | 55 | 0 | 0 | 49 | 0 | 42 | 48 | 17 |
| O=C(Nc1n[nH]c2nc(-c3ccccc3)ccc12)C1CC1 [SB-708999] | 35 | 1 | 37 | 63 | 0 | 2 | 0 | 21 | 12 | 0 |
| CCn1c(-c2nonc2N)nc2c(-c3ccccc3)ncc(OCCCN)c21.O=C(O)C(F)(F)F.O=C(O)C(F)(F)F [GSK260205] | 7 | 15 | 0 | 0 | 30 | 10 | 0 | 91.7 | 98.4 | 0 |
| CN(c1ccc(F)c(NC(=O)c2cccc(OC(C)(C)C#N)c2Cl)c1)c1ccc2nc(NC(=O)C3CC3)sc2n1 | 0 | 71 | 27 | 0 | 36 | 2 | 0 | 0 | 0 | 0 |
| COC(=O)Nc1nc2cc(Oc3ccc(NC(=O)Nc4cccc(SC)c4)cc3)ccc2[nH]1.Cl [GW697999] | 13 | 0 | 2 | 4 | 29 | 2 | 0 | 82 | 55 | 0 |
